ATXN2 expr inh: reduces ATXN2 reporter expression in HEK-293 cells; actives 0.72% (n = 360,000); Potency, µM (titrated, usually from 57 µM), inactives show at the top dose activity change, negative = inhibition, hits mostly inhibitors; AID 1745845; HEK-293 ATXN2-luciferase reporter, luminescence, 24 h; further: on the % scale 0 is the no-effect control and ±100 the full control effect; nearly all actives have a fitted effect of over 55% in size
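ATXN2-luciferase reporter cells (luciferase flanked by upstream and downstream ATXN2 gene portions) were treated 24 h at 37 °C with compounds at up to 57 uM. SteadyGlo luminescence gave expression; GF-AFC fluorescence gave viability.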
HT1080-NT tox: kills 2HG-producing HT-1080-NT fibrosarcoma cells | Potency, µM (series often up to 46.1 µM), for the others: at the top dose activity, negative = less viability, hits mostly cytotoxic | HT-1080-NT fibrosarcoma viability, CellTiter-Glo ATP luminescence, 48 h | actives 1.6% (n = 360,000);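 further: NT is the 2HG producing partner of a matched IDH1 knockdown line; 0% = DMSO-treated cells and -100% = media-only wells without cells; nearly all actives have a fitted effect of over 55% in size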
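Toxicity toward the 2HG-producing NT line was scored as %Activity, normalised to DMSO and no-cell wells, from CellTiter-Glo luminescence after 48 hours' treatment.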
ATXN viability: viability counter-screen for ATXN expression inhibitors | S2 cells (HEK-293 line with an ATXN2-luciferase reporter) viability, CellTiter-Fluor protease fluorescence, 24 h | Potency, µM (doses to about 56.7 µM), hits mostly cytotoxic | actives 0.49% (n = 400,000); further: nearly all actives have a fitted effect of over 40% in size
HT1080 IDH1KD tx: HT-1080 IDH1 knockdown cell toxicity (counter line). HT-1080 IDH1 knockdown viability, ATP luminescence, 48 h. Potency, µM (doses to about 46.1 µM), for inactives: at the top dose activity, negative = toxicity, actives largely listed as cytotoxic. actives 2% (n = 360,000). AID 686971;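 further: 0% = DMSO wells and -100% = cell-free medium wells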
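% activity derives from luminescence (CellTiter-Glo), normalised to DMSO and no-cell wells. HT-1080-IDH1KD cells, 750/well, had 48 h compound exposure at 37 °C.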
HepG2 tox: kills HepG2 cells in TGF-b inhibitor counter-screen; HepG2 CAGA-GFP viability, ATP luminescence, 18 h; Potency, µM (highest dose often 46.1 µM), for the others: at the highest dose activity change, negative = cytotoxicity, most hits filed as cytotoxic; actives 0.76% (n = 410,000)
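CellTiter-Glo luminescence gave cytotoxicity after 18 hours at 37 degrees C. The cells were HepG2 CAGA-GFP in 1% FBS DMEM, stimulated with 500 pg/mL TGF-beta after compound addition. %Activity was normalised to no-cell wells (complete cell-killing) and DMSO (no toxicity), and curves were fitted and classified.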
TGFb inhibitor: TGF-b pathway inhibition; Potency, µM (doses to about 46.1 µM), for inactives: at the highest dose activity, negative = inhibition, usual class: inhibitors; actives 1.2% (n = 410,000); HepG2 CAGA-GFP TGF-b/SMAD3 reporter, GFP fluorescence, 18 h; TGF-beta stimulated, 500 pg/mL final; AID 588855; further: on the % scale 0 is the no-effect control and ±100 the full control effect; nearly all actives have a fitted effect of over 65% in size
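Per well, imaged GFP fluorescence of HEPG2 CAGA-GFP cells gives the signal; cells get compound, then TGF-beta (500 pg/mL final), 18 h at 37 degrees C; %Activity versus -TGF-beta and +DMSO controls.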
Numbers without * were called inactive; i = inactive; ? = inconclusive; · = no result given; ! = repeats disagree. Only some compounds are listed: those with a hit (about 3.8% of all), similar ones and a draw of the others. The call rests on the fitted dose curve; in most records, active means well fitted curve in the direction sought with a large enough effect; inconclusive means small, poorly fitted or top-dose-only effect, or another doubt; inactive means no such curve, though single readings can be large; an effect the other way counts as inactive or inconclusive. Potency means the concentration at half of the fitted maximal effect.

SMILES	ATXN2 expr inh	HT1080-NT tox	ATXN viability	HT1080 IDH1KD tx	HepG2 tox	TGFb inhibitor
O=C(N/N=C/c1c(O)n(Cc2ccccc2)c(=O)c2ccccc12)c1cccnc1	17µM*	13µM*	·	15µM*	-40%	0%
CON=C(C(=O)N[C@@H]1C(=O)N2C(C(=O)O)=C(CSC(=O)c3ccco3)CS[C@H]12)c1csc(N)n1	2%	·	·	·	·	·
O=C(/C=C/c1ccc(O)cc1)c1ccccc1	33%	-4%	i	-5%	-21%	-19%
COC(=O)c1c(NC(=O)c2ccc(C(C)(C)C)cc2)sc2c1CCC(C)C2 (stereo unspecified)	·	·	·	·	4%	-13%
COc1ccc(-c2[nH]ncc2CN2CCN(c3ccc(F)cc3)CC2)cc1	·	-15%	i	0%	-31%	?
CCN1CCC(O)(C#Cc2ccccc2)CC1	9%	-29%	i	3%	1%	11%
CC1(C)C(=O)C=CC(=O)C(C)(C)C(=O)C=CC(=O)C(C)(C)C2=CC=C(O2)C(C)(C)C(=O)C=CC1=O	25µM*	0%	·	?	-15%	-6%
CCC(C)NC(=O)c1ccc(Cn2c(=O)c3cccn3c3cccnc32)cc1 (stereo unspecified)	·	·	·	·	-7%	-30%
C[C@H]1CN([C@@H](C)CO)C(=O)Cc2cc(NS(=O)(=O)c3ccc(Cl)cc3)ccc2O[C@@H]1CN(C)C(=O)Nc1cccc2ccccc12	-6%	0%	i	0%	-1%	-24%
O=C(CCCCC(=O)NN=Cc1ccccc1O)NN=Cc1ccccc1O	?	?	i	6.5µM*	-2%	0%
CC1CCc2cc(F)cc3c2N1C(=O)C(C(=O)Nc1cnccn1)C3=O (stereo unspecified)	·	·	·	·	-25%	0%
CCCCC1C(=O)N(c2ccccc2)N(c2ccc(O)cc2)C1=O (stereo unspecified)	5.6µM*	?	7.9µM*	9%	8.9µM*	5.6µM*
CCOc1ccc(NC(=O)C2CCN(c3nnc(C)c4c(C)n(-c5ccccc5)nc34)CC2)cc1	-14%	·	i	·	2%	0%
Cc1cccc(NC(=O)Nc2cccc(C#N)c2)n1	59%	-11%	i	-4%	-48%	?
O=C(Oc1c(CN2CCOCC2)cc(Cl)c2cccnc12)c1ccccc1Cl	?	?	?	6.5µM*	3.5µM*	?
Cc1ccc(/C(=C\CN2CCCC2)c2cccc(/C=C/C(=O)O)n2)cc1	·	·	i	·	·	·
CCCCCCOc1ccc(OC(=O)c2ccncc2)cc1	-24%	?	i	16µM*	0%	17%
Cc1ccc(S[C@@H](CCN2CC[C@H](NC(=O)OCc3ccccc3)CCC2=O)c2ccccc2)cc1	-20%	-20%	?	-4%	-2%	10µM*
Cn1nc(C(=O)Oc2cc(=O)n(C)c3ccccc23)c2ccccc2c1=O	·	-2%	0.22µM*	0%	-4%	-2%
NC1=NC2(CCC(c3ccccc3)CC2)n2c(nc3ccccc32)N1 (stereo unspecified)	-1%	21µM*	i	?	-31%	?
CC(=O)N1CCC(N(Cc2ccc(C)o2)C(=O)Nc2cccc(C(F)(F)F)c2)CC1	-24%	·	?	·	-23%	0%
Cc1ccc(C(=O)N/C(=C/c2ccc(-c3cc(C(F)(F)F)ccc3Cl)o2)C(=O)NCc2cccnc2)cc1	-29%	-17%	i	-21%	0%	13µM*
O=C(Nc1ccccc1F)c1nc(S(=O)(=O)Cc2ccccc2F)ncc1Cl	?	·	18µM*	·	8.9µM*	4.5µM*
COc1cccc(CNCCc2c[nH]c3ccccc23)c1OCc1ccc(F)cc1	20µM*	21µM*	?	?	13µM*	?
CCC(C)(C)c1ccc(Oc2ccc(N)cc2)cc1	6.7µM*	16µM*	i	?	-23%	?
SMILES	ATXN2 expr inh	HT1080-NT tox	ATXN viability	HT1080 IDH1KD tx	HepG2 tox	TGFb inhibitor
CC(=O)c1ccc(NC(=S)NC(C)CCc2ccccc2)cc1 (stereo unspecified)	7%	-4%	i	3%	-42%	13µM*
CCOc1ccc(Cc2cc([C@@H]3O[C@H](CO)[C@@H](O)[C@H](O)[C@@H]3O)ccc2Cl)cc1	0%	·	·	·	·	·
CCOC(=O)c1nc(S(C)(=O)=O)ncc1Cl	?	8.9µM*	·	6.3µM*	11µM*	?
O=C1CCNc2ccc(-c3ccccc3)cc21	?	-1%	i	0%	-5%	19%
[O-][n+]1onc2c1CCc1c-2nn(-c2ccccc2Cl)[n+]1[O-]	28µM*	?	?	11µM*	-37%	?
COc1ccc(C)cc1Nc1n[n+](-c2ccccc2)c(-c2c(Cl)cccc2Cl)s1	0%	?	11µM*	?	13µM*	?
CN(C)CCCN(C(=O)CCSc1ccccc1)c1nc2cc3c(cc2s1)OCO3	?	?	?	18µM*	-155%	?
COc1ccc(CCN(Cc2nc3ccccc3c(=O)[nH]2)C(=O)c2ccco2)cc1	1%	-6%	i	-5%	7%	-4%
CC(C)(C)c1ccc(OCC(=O)Nc2ccc(C(=O)OC3CCCCC3)cc2)cc1	0%	·	?	·	-1%	-2%
COc1ccc(OC)c(-c2cc(Cl)c3c(c2)CC(CNC(=O)c2cnn4cccnc24)O3)c1 (stereo unspecified)	·	·	i	·	·	·
COc1ccc(Nc2c3c(nc4ccccc24)CCCC3)cc1OC	?	?	i	?	-12%	?
CCOc1cc(C(=O)Nc2c(NC)c3ccccc3oc2=O)cc(OCC)c1OCC	5%	·	i	·	-1%	15%
Oc1ccc(C[C@@H]2CNCCN2CCC23CC4CC(CC(C4)C2)C3)cc1	0%	?	?	23µM*	-108%	?
Cc1ccccc1-c1nnc(SCC(=O)Nc2cccnc2Cl)o1	?	18µM*	i	23µM*	-47%	8%
CCOc1cc(N2CCOCC2)c(OCC)cc1NS(=O)(=O)c1ccc(Cl)s1	-12%	?	?	4.1µM*	-22%	-21%
CCN(CC)c1ccc(/C=N/NC(=O)c2cccc(S(=O)(=O)N3CCOCC3)c2)c(O)c1	1.9µM*	?	·	?	-4%	?
O=C(c1nc(-c2ccc(Cl)cc2)n2c1CCCCC2)N1CCN(c2ccccc2)CC1	-4%	·	i	·	2%	-15%
O=C1C2C(c3ccccc3)CC=CC2C(c2ccc(C(F)(F)F)cc2)N1Cc1ccccc1 (stereo unspecified)	·	·	·	·	-57%	13µM*
O=[N+]([O-])/C=C/c1cn(Cc2ccc(Cl)cc2)c2ccccc12	?	16µM*	?	-18%	3.5µM*	-41%
